Source: PubChem BioAssay (EPA / NIEHS)
The source made the active and inactive calls. Rule for the calls: active = hit-call score of the fitted dose curve at least 0.9, where 1 is the maximum; inactive = score below 0.9.

Key:
Details in all cases: mRNA level, 48 h; actives raise or lower the signal
[1] = read-out: CYP2C9 (gene 1559); experiment: LTEA_HepaRG_CYP2C9: Life Technologies and Expression Analysis (LTEA) Assay for CYP2C9 using HepaRG (AID 2283484)
How it was run: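 Differentiated human HepaRG cells in serum-free induction medium were exposed 48 h to chemicals in 8-point half-log series from 100 uM (0.5% DMSO), in duplicate. CYP2C9 mRNA was measured by qRT-PCR, normalized to ACTB/GAPDH/POLR2A, with bidirectional fitting versus DMSO.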

[2] = read-out: CYP2E1 (gene 1571); experiment: LTEA_HepaRG_CYP2E1: Life Technologies and Expression Analysis (LTEA) Assay for CYP2E1 using HepaRG (AID 2283485)
How it was run: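 HepaRG cells, plated 48 h, then exposed 48 h in serum-free induction medium to eight half-log concentrations from 100 uM in 0.5% DMSO, duplicate. CYP2E1 mRNA by qRT-PCR, normalized to ACTB/GAPDH/POLR2A; bidirectional fit versus DMSO.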

[3] = read-out: CYP4A11 (gene 1579); experiment: LTEA_HepaRG_CYP4A11: Life Technologies and Expression Analysis (LTEA) Assay for CYP4A11 using HepaRG (AID 2283486)
How it was run: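 Readout is CYP4A11 transcript level by qRT-PCR, normalized to three housekeeping genes and fitted bidirectionally against 0.5% DMSO. Human HepaRG cells were treated 48 h, in duplicate, with an 8-point half-log series topping at 100 uM.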

[4] = read-out: Cytochrome P450 3A4 (Homo sapiens) (UniProt P08684); experiment: LTEA_HepaRG_CYP3A4: Life Technologies and Expression Analysis (LTEA) Assay for CYP3A4 using HepaRG (AID 2283487)
How it was run: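 HepaRG, 48 h exposure, 8-pt CRC from 100 uM (half-log), 0.5% DMSO, duplicates; serum-free induction medium. Readout: CYP3A4 mRNA, qRT-PCR, ACTB/GAPDH/POLR2A normalization. Bidirectional fit vs DMSO.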

[5] = read-out: DNA damage-inducible transcript 3 (DDIT3), DDIT3 (gene 1649); experiment: LTEA_HepaRG_DDIT3: Life Technologies and Expression Analysis (LTEA) Assay for DNA damage-inducible transcript 3 (DDIT3) using HepaRG (AID 2283488)
How it was run: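 HepaRG cells, 48 h after plating, exposed 48 h in serum-free induction medium to 8 half-log concentrations up to 100 uM in 0.5% DMSO, in duplicate. DDIT3 mRNA measured by TaqMan qRT-PCR, normalized to ACTB, GAPDH and POLR2A. Fitted bidirectionally against DMSO.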

[6] = read-out: Pro-epidermal growth factor (Homo sapiens) (UniProt P01133); experiment: LTEA_HepaRG_EGF: Life Technologies and Expression Analysis (LTEA) Assay for Epidermal growth factor (EGF) using HepaRG (AID 2283489)
How it was run: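 EGF transcript measured by Fluidigm TaqMan qRT-PCR with three housekeeping genes for normalization, 48 h after dosing HepaRG cultures in duplicate (top 100 uM, half-log steps, 0.5% DMSO vehicle). Gain or loss relative to DMSO fitted.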

[7] = read-out: Early growth response protein 1 (EGR1) transcription factor, EGR1 (gene 1958); experiment: LTEA_HepaRG_EGR1: Life Technologies and Expression Analysis (LTEA) Assay for Early growth response protein 1 (EGR1) transcription factor using HepaRG (AID 2283490)
How it was run: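 Differentiated HepaRG cells in serum-free induction medium exposed 48 hours, duplicate, to 8 half-log concentrations up to 100 uM in 0.5% DMSO. EGR1 mRNA measured by TaqMan qRT-PCR, normalized to ACTB, GAPDH, POLR2A; bidirectional fit versus DMSO.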

[8] = read-out: Ezrin (EZR), EZR (gene 7430); experiment: LTEA_HepaRG_EZR: Life Technologies and Expression Analysis (LTEA) Assay for Ezrin (EZR) using HepaRG (AID 2283491)
How it was run: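 Read-out is EZR transcript level by qRT-PCR, normalized to three housekeeping genes and fitted bidirectionally against the DMSO control. Human HepaRG cells received test chemicals for 48 h at eight half-log concentrations up to 100 uM in 0.5% DMSO.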

[9] = read-out: Cytochrome P450 3A7 (Homo sapiens) (UniProt P24462); experiment: LTEA_HepaRG_CYP3A7: Life Technologies and Expression Analysis (LTEA) Assay for CYP3A7 using HepaRG (AID 2283492)
How it was run: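 CYP3A7 transcript measured by qRT-PCR (ACTB, GAPDH, POLR2A normalization) after 48 h chemical exposure of HepaRG cells in duplicate. Eight half-log concentrations, maximum 100 uM, 0.5% DMSO vehicle; bidirectional curve fitting against DMSO baseline.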

[10] = read-out: CYP3A5 (gene 1577); experiment: LTEA_HepaRG_CYP3A5: Life Technologies and Expression Analysis (LTEA) Assay for CYP3A5 using HepaRG (AID 2283493)
How it was run: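 HepaRG cells, plated 48 h then in serum-free induction medium, dosed in duplicate for 48 h with eight half-log concentrations up to 100 uM in 0.5% DMSO. Gene mRNA by Fluidigm TaqMan qRT-PCR, normalized to ACTB, GAPDH, POLR2A.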

[11] = read-out: Fatty Acid-Binding Protein 1 (FABP1), FABP1 (gene 2168); experiment: LTEA_HepaRG_FABP1: Life Technologies and Expression Analysis (LTEA) Assay for Fatty Acid-Binding Protein 1 (FABP1) using HepaRG (AID 2283494)
How it was run: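 Differentiated human HepaRG cells exposed 48 h in serum-free induction medium to eight half-log concentrations up to 100 uM (0.5% DMSO), duplicate. FABP1 mRNA by qRT-PCR, normalised to ACTB, GAPDH, POLR2A; bidirectional fitting against DMSO.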

[12] = read-out: Cytochrome P450 4A22 (Homo sapiens) (UniProt Q5TCH4); experiment: LTEA_HepaRG_CYP4A22: Life Technologies and Expression Analysis (LTEA) Assay for Cytochrome P450 4A22 (CYP4A22) using HepaRG (AID 2283495)
How it was run: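 Gene expression measured by qRT-PCR against three housekeeping genes (ACTB, GAPDH, POLR2A), with gain or loss fitted relative to 0.5% DMSO vehicle. HepaRG cultures received 48 h chemical treatment, top concentration 100 uM, half-log steps, duplicate wells.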

[13] = read-out: Cytochrome P450 7A1 (Homo sapiens) (UniProt P22680); experiment: LTEA_HepaRG_CYP7A1: Life Technologies and Expression Analysis (LTEA) Assay for Cytochrome P450 7A1 (CYP7A1) using HepaRG (AID 2283496)
How it was run: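 HepaRG cells plated 48 h, then switched to serum-free induction medium and exposed in duplicate for 48 h to 8-point half-log series from 100 uM in 0.5% DMSO. CYP7A1 mRNA by qRT-PCR (TaqMan), normalized to ACTB/GAPDH/POLR2A; bidirectional fit versus DMSO.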

[14] = read-out: Glutathione S-Transferase (GSTA2), GSTA2 (gene 2939); experiment: LTEA_HepaRG_GSTA2: Life Technologies and Expression Analysis (LTEA) Assay for Glutathione S-Transferase (GSTA2) using HepaRG (AID 2283497)
How it was run: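 Differentiated human HepaRG cells were exposed in duplicate for 48 h in serum-free induction medium, 8 points from 100 uM top in half-log steps, 0.5% DMSO. GSTA2 mRNA was measured by TaqMan qRT-PCR, normalized to ACTB, GAPDH and POLR2A; bidirectional fit versus DMSO.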

[15] = read-out: Glutamate-cysteine ligase catalytic (GCLC), GCLC (gene 2729); experiment: LTEA_HepaRG_GCLC: Life Technologies and Expression Analysis (LTEA) Assay for Glutamate-cysteine ligase catalytic (GCLC) using HepaRG (AID 2283498)
How it was run: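 Differentiated HepaRG cells exposed 48 h in serum-free induction medium, eight-point half-log series topping at 100 uM in 0.5% DMSO, duplicates. GCLC mRNA by qRT-PCR normalized to ACTB, GAPDH and POLR2A, fitted bidirectionally versus DMSO.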

[16] = read-out: growth arrest and DNA damage 45 (GADD45G), GADD45G (gene 10912); experiment: LTEA_HepaRG_GADD45G: Life Technologies and Expression Analysis (LTEA) Assay for growth arrest and DNA damage 45 (GADD45G) using HepaRG (AID 2283499)
How it was run: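 GADD45G transcript level by qRT-PCR (housekeeping-normalized: ACTB, GAPDH, POLR2A) after 48 h chemical treatment of a single HepaRG lot in serum-free induction medium; eight-point half-log series up to 100 uM in 0.5% DMSO, duplicates, up- or down-regulation scored.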

[17] = read-out: Glutamate-cysteine ligase regulatory (GCLM), GCLM (gene 2730); experiment: LTEA_HepaRG_GCLM: Life Technologies and Expression Analysis (LTEA) Assay for Glutamate-cysteine ligase regulatory (GCLM) using HepaRG (AID 2283500)
How it was run: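 Differentiated HepaRG cells exposed 48 h in serum-free induction medium to eight half-log concentrations up to 100 uM (0.5% DMSO). GCLM mRNA by TaqMan qRT-PCR, normalized to ACTB, GAPDH and POLR2A; bidirectional fit versus DMSO.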

[18] = read-out: Glutathione S-transferase M3 (GSTM3), GSTM3 (gene 2947); experiment: LTEA_HepaRG_GSTM3: Life Technologies and Expression Analysis (LTEA) Assay for Glutathione S-transferase M3 (GSTM3) using HepaRG (AID 2283501)
How it was run: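 GSTM3 transcript levels came from Fluidigm TaqMan qRT-PCR normalized to three housekeeping genes, fitted in both directions against DMSO. HepaRG cultures received chemicals for 48 h in serum-free induction medium (0.5% DMSO), 8 half-log concentrations up to 100 uM, duplicate.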

[19] = read-out: Heat shock 70 kDa protein 1 (HSPA1A), gene 3303; experiment: LTEA_HepaRG_HSPA1A: Life Technologies and Expression Analysis (LTEA) Assay for Heat shock 70 kDa protein 1 (HSPA1A) using HepaRG (AID 2283502)
How it was run: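 Human HepaRG cells in serum-free induction medium were exposed in duplicate for 48 h to 8 half-log concentrations, highest 100 uM, in 0.5% DMSO. HSPA1A mRNA read by TaqMan qRT-PCR, normalized to ACTB, GAPDH, POLR2A, fitted bidirectionally against DMSO.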

[20] = read-out: Hypoxia-inducible factor 1-alpha (Homo sapiens) (UniProt Q16665); experiment: LTEA_HepaRG_HIF1A: Life Technologies and Expression Analysis (LTEA) Assay for Hypoxia-inducible factor 1 (HIF1A) Trancription factor using HepaRG (AID 2283503)
How it was run: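 Differentiated HepaRG cells in serum-free induction medium exposed 48 h, in duplicate, to 8-point half-log series from 100 uM in 0.5% DMSO. HIF1A mRNA measured by TaqMan qRT-PCR, normalized to ACTB/GAPDH/POLR2A, fitted bidirectionally versus DMSO.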

Measured: AC50

Hypoxia-inducible factor 1-alpha (Homo sapiens), sequence (Q16665 whole entry, looked up): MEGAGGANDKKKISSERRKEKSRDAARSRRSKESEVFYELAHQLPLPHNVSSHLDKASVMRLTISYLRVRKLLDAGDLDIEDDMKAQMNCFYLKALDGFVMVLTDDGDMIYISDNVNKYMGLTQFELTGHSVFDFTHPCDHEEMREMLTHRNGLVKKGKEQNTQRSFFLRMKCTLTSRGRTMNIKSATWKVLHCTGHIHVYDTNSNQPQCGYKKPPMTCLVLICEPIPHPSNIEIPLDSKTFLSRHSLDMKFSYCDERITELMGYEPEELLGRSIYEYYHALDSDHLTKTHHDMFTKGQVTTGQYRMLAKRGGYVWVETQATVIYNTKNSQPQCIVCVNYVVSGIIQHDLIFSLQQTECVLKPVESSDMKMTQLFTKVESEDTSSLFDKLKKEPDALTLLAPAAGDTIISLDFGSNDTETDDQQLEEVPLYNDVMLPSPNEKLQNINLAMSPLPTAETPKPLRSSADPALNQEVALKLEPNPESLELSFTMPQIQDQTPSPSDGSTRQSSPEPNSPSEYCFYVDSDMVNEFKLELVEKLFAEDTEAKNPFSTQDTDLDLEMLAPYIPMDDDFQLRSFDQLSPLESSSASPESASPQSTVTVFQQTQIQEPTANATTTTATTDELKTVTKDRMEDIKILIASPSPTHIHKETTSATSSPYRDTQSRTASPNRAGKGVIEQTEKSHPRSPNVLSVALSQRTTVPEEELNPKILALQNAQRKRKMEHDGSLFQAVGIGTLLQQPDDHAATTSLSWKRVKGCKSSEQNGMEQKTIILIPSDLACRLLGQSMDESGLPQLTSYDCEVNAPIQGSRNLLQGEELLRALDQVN
Cytochrome P450 3A7 (Homo sapiens), sequence (P24462 whole entry, looked up): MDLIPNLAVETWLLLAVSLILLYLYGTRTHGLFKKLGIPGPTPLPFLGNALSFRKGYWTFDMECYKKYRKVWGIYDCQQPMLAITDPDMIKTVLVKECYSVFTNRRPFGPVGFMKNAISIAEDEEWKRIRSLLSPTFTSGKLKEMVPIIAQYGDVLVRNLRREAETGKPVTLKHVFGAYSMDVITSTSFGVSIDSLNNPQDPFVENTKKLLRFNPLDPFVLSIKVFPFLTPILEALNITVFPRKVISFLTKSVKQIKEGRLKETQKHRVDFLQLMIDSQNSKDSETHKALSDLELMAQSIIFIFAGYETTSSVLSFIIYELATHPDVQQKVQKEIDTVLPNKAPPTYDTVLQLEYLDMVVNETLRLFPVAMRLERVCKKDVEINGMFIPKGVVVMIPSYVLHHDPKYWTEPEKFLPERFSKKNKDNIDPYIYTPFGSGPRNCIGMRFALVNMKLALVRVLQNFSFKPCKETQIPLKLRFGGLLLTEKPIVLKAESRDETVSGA
Cytochrome P450 3A4 (Homo sapiens), sequence (P08684 whole entry, looked up): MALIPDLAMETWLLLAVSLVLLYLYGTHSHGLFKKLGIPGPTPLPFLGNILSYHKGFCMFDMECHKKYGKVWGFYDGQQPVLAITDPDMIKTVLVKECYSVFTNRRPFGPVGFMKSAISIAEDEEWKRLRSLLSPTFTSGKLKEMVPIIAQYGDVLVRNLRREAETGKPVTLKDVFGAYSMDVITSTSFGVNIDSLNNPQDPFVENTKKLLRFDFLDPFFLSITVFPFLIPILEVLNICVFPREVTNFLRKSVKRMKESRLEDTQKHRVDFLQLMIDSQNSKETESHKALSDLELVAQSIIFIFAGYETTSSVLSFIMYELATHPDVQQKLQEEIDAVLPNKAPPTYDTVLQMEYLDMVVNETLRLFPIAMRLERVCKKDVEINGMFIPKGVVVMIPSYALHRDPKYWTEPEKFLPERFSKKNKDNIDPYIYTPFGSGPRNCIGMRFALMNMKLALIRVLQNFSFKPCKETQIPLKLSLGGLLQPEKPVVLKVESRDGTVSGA

O=C1CCCCCN1
inactive: [1] | [2] | [3] | [4] | [5] | [6] | [7] | [8] | [9] | [10] | [11] | [12] | [13] | [14] | [15] | [16] | [17] | [18] | [19] | [20]

CCOC(=O)COc1ccc2c(c1)CC(NCC(O)c1cccc(Cl)c1)CC2 (stereo not given)
inactive: [1] | [2] | [3] | [4] | [5] | [6] | [7] | [8] | [9] | [10] | [12] | [13] | [14] | [15] | [16] | [17] | [18] | [19] | [20]
active: [11] 45.8 µM

CC(C)CCCCCCOC(=O)c1ccc(C(=O)OCCCCCCC(C)C)c(C(=O)OCCCCCCC(C)C)c1
inactive: [1] | [2] | [3] | [4] | [5] | [6] | [7] | [8] | [9] | [10] | [11] | [12] | [13] | [14] | [15] | [16] | [17] | [18] | [19] | [20]
